FBA Mtb inh = inhibits M. tuberculosis FBA enzyme. P9WQA3. purified M. tuberculosis FBA, fluorescence read-out. inhibition, % at 1 µM. hit rate 2.3% among 360,000; in the data active means inhibition above about 27%
Target sequence (P9WQA3 whole entry, looked up): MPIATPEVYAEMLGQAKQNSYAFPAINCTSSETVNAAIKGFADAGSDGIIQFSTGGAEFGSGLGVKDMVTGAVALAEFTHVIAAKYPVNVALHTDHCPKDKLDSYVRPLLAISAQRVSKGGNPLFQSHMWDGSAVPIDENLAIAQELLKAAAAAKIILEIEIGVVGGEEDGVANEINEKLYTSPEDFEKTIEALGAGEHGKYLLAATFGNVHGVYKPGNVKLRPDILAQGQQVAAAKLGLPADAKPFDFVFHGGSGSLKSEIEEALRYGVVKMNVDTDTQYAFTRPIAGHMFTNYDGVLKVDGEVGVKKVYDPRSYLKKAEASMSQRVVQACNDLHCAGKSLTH
Vc quorum ag = quorum light induction in luxS cqsA deficient V. cholerae; V. cholerae BH1578 lux reporter, luminescence, 6 h; activation, % at 18.7 µM; hit rate 0.16% among 350,000; AID 588436; in the data active means activation mostly above about 9.7%, no sharp cut-off
GDH-TPI counter = counter-screen for M. tuberculosis FBA inhibitors: GDH-TPI coupled enzymes. GDH-TPI coupled enzyme counterscreen, NADH absorbance. inhibition, % at 4.8 µM. hit rate 1.2% among 360,000. AID 588335
CCHF vOTU inh-1 = CCHFV vOTU protease inhibition. hit rate 0.55% among 370,000. AID 651958. Pep-AMC fluorescence. inhibition, % at 11.5 µM
CCHF vOTU inh-2 = CCHFV vOTU protease inhibition, confirmation | shares compounds with CCHF vOTU inh-1 | Recombinant CCHFV vOTU, Pep-AMC fluorescence | inhibition, % at 11.5 µM | hit rate 17% among 1,900 | AID 686976
Each line names hits and unclear results; the compound was inactive in the other large screens (follow-up assays come after a bar, where shown). Sampled rows, rich in hits. Any-hit rate of the full collection: about 3.9%. Unless noted, no stated cut-off is given here; in the data, active means inhibition above about 30%; inactive means the rest.

O=[N+]([O-])c1cccc2ccc(/C=C/c3cccc(Br)c3)nc12	CCHF vOTU inh-1 31 | CCHF vOTU inh-2 inactive
COc1cc(/C=N/NC(=O)[C@H](Cc2c[nH]c3ccccc23)NC(=O)OCC(C)C)cc([N+](=O)[O-])c1O	CCHF vOTU inh-1 36.2 | CCHF vOTU inh-2 inactive
COc1ccccc1/C=C1\SC(=S)N(CC(=O)NC2CCS(=O)(=O)C2)C1=O (stereo not given)	CCHF vOTU inh-1 31 | CCHF vOTU inh-2 inactive
O=C(CSc1nnc(-c2ccco2)o1)NCCc1ccccc1	none
O=C(COC(=O)c1cc2ccccc2cc1O)Nc1ccccc1F	CCHF vOTU inh-1 30.9 | CCHF vOTU inh-2 inactive
CN(c1ccccc1)c1ccc(/C=C(\CCC(=O)O)c2nc3ccccc3s2)cc1[N+](=O)[O-]	CCHF vOTU inh-1 35.5 | CCHF vOTU inh-2 inactive
O=C(c1ccco1)N1CCN(C(=O)C2CC(c3ccccc3F)=NO2)CC1 (stereo not given)	none
Cc1cc(C)nc(SCC(=O)N(C)CC(=O)Nc2c(Cl)cccc2Cl)n1	CCHF vOTU inh-1 34 | CCHF vOTU inh-2 inactive
COc1cc(C)ccc1Oc1nc(-c2ccccc2O)nc2ccccc12	CCHF vOTU inh-1 32 | CCHF vOTU inh-2 inactive
CCCCCCCCNS(=O)(=O)CCNCc1ccc(OC)cc1	CCHF vOTU inh-1 32.4 | CCHF vOTU inh-2 inactive
CC(C)C(=O)Nc1nc2cc3c(cc2s1)OCCO3	none
CCOC(=O)c1cc2c(ccn2C)n1Cc1ccccc1C	CCHF vOTU inh-1 30.9 | CCHF vOTU inh-2 42.8
O=C1[C@H]2CC3C=CC2(O3)[C@@H]2OCCCN12 (stereo not given in full)	none
O=C(NCc1ccccn1)C(=O)N/N=C/c1ccccc1O	none
CCC(=O)N(C1=C(NC)C(=O)c2ccccc2C1=O)C(C)C	CCHF vOTU inh-1 47 | CCHF vOTU inh-2 inactive
Nc1cccc2cnccc12	CCHF vOTU inh-1 48 | CCHF vOTU inh-2 inactive
O=C(CN1C(=O)N/C(=C\c2ccccc2OCc2ccc(C(=O)O)cc2)C1=O)Nc1ccc(F)cc1	CCHF vOTU inh-1 32 | CCHF vOTU inh-2 inactive
COC(=O)c1ccc(C(=O)Nc2ccc3nc(-c4cccnc4)[nH]c3c2)cc1	none
CC1Cc2nc(SCC(N)=O)n(C)c(=O)c2S1 (stereo not given)	CCHF vOTU inh-1 32.1 | CCHF vOTU inh-2 inactive
Cc1nnc(N/N=C/c2ccc([N+](=O)[O-])cc2)n1N	CCHF vOTU inh-1 121.6 | CCHF vOTU inh-2 inactive
O=C(O)CCCOc1ccc(Cl)cc1Cl	none
C/C(=N\Nc1ccccn1)c1ccc(S(=O)(=O)NCc2ccco2)cc1	none
C=CCOC(=O)c1sc(NC(=O)c2ccco2)nc1C	none
O=c1[nH]c(=S)[nH]c2c1C(c1ccc(Br)cc1)c1c([nH]c(=S)[nH]c1=O)O2	CCHF vOTU inh-1 43.4 | CCHF vOTU inh-2 40.7
COc1ccccc1NS(=O)(=O)c1cccc(-n2c(O)c(C=Nc3ccccc3C(=O)O)c3ccccc3c2=O)c1	CCHF vOTU inh-1 38 | CCHF vOTU inh-2 37
CC(/C=C1\SC(=S)N(c2ccc(C(=O)O)cc2)C1=O)=C\c1ccccc1	CCHF vOTU inh-1 30 | CCHF vOTU inh-2 inactive
COc1ccc(C(=O)C2CCCN(C(=O)c3ccnn3C)C2)cc1OC (stereo not given)	none
CCOC(=O)Cc1cc(=O)n2[nH]cc(-c3ccc(Cl)cc3)c2n1	none
O=C(NNC(=O)c1ccc(F)c(S(=O)(=O)N2CCOCC2)c1)c1ccc(Br)cc1	none
CC(NS(=O)(=O)c1c(N)n(C)c(=O)n(C)c1=O)c1ccccc1 (stereo not given)	CCHF vOTU inh-1 30 | CCHF vOTU inh-2 inactive
Cc1nnc(N/N=C/c2ccc(-c3ccc(Br)cc3)o2)n1N	CCHF vOTU inh-1 77.2 | CCHF vOTU inh-2 inactive
COc1ccccc1OCC(=O)N1CCCCCCC1	none
CCCCCCCCNS(=O)(=O)/C=C/c1ccccc1CNC(=O)OC(C)(C)C	CCHF vOTU inh-1 36.3 (no result: FBA Mtb inh, Vc quorum ag, GDH-TPI counter) | CCHF vOTU inh-2 inactive
Cc1c(C(=O)NCCSc2ccc(Cl)cc2)cccc1[N+](=O)[O-]	none
CC1(Oc2cccnc2Cl)CCN(Cc2ccc(OC(F)(F)F)cc2)C1 (stereo not given)	none
CCN(CC)CCOC(=O)c1cccc(Br)c1	none
Cc1cc2cc(C(c3nnnn3Cc3ccco3)N3CCc4ccccc4C3)c(=O)[nH]c2cc1C (stereo not given)	CCHF vOTU inh-1 61 | CCHF vOTU inh-2 inactive
CN1CCN(c2ccc(S(C)(=O)=O)cc2[N+](=O)[O-])CC1	none
Cc1cc(Nc2ccccc2)nc(-c2ccccc2O)n1	none
CC1(C)C=C2C(=NN(c3ccccc3)C(N)=C2C#N)CO1	CCHF vOTU inh-1 50.0 | CCHF vOTU inh-2 100.3
Cc1cccc(-c2nnc(SC(C)C(=O)N3CCOCC3)o2)c1 (stereo not given)	none
O=C1Cc2ccccc2C(=O)N1Cc1cccc(Cl)c1	CCHF vOTU inh-1 64.5 | CCHF vOTU inh-2 54.4
Cc1cccc2c(N)c3c(nc12)CCCC3 (tested in a mixture with another compound)	none
COc1ccc(CNC(=O)COC(=O)C2CCC(C(C)(C)C)CC2)cc1 (stereo not given)	none
O=C(OCc1nnc(-c2ccccc2)o1)c1ccc([N+](=O)[O-])s1	CCHF vOTU inh-1 76.7 | CCHF vOTU inh-2 85.6
C(=N\Nc1nc(-c2ccccc2)cs1)/c1ccco1	CCHF vOTU inh-1 30.9 | CCHF vOTU inh-2 inactive
C=CCOC(=O)c1cc(-c2ccc(/C=C3\C(=O)NC(=O)C(C#N)=C3C)o2)ccc1Cl	GDH-TPI counter 34.2, CCHF vOTU inh-1 33.4 | CCHF vOTU inh-2 inactive
CCCCSc1n[nH]c(=S)c2nc[nH]c12	none
CCCCCCn1c(=O)n2n(c1=O)C[C@]1(OC(=O)NCC3CCCCC3)CN(S(=O)(=O)c3ccc(C)cc3)C[C@]1(O)C2	CCHF vOTU inh-1 32 | CCHF vOTU inh-2 inactive
CN(C)c1ccc(N=Cc2cccn2C)cc1	CCHF vOTU inh-1 42.1 | CCHF vOTU inh-2 inactive
COc1ccc(C2Nc3ccccc3C(=O)N2NS(=O)(=O)c2ccc(C)cc2)cc1 (stereo not given)	none
CN1CCN(c2ccc([N+](=O)[O-])c3no[n+]([O-])c23)CC1	CCHF vOTU inh-1 34.9 | CCHF vOTU inh-2 inactive
CCOC(=O)c1cc2c(ccn2C)n1CC(=O)N(Cc1ccccc1)c1ccccc1	CCHF vOTU inh-1 55.3 | CCHF vOTU inh-2 inactive
Clc1ncccc1-c1nc2ccccc2s1	none
Cc1nnc(N/N=C\c2ccc(-c3cccc(C(=O)O)c3)o2)n1N	CCHF vOTU inh-1 72.9 | CCHF vOTU inh-2 inactive
N#CCCN(CCC#N)C(=O)c1ccc(Cl)cc1	CCHF vOTU inh-1 36 | CCHF vOTU inh-2 inactive
N#Cc1ccccc1COC(=O)c1ccc2c(c1)OCO2	none
CCCCc1c(-c2cccc(OC)c2)ncn1CCc1ccccc1OC	none (no result: FBA Mtb inh, Vc quorum ag, GDH-TPI counter)
Cc1ccccc1N=C1c2ccccc2C(=O)C1[N+](=O)[O-] (stereo not given)	CCHF vOTU inh-1 33.8 | CCHF vOTU inh-2 inactive
Cc1cncc(NCc2ccc3c(c2)OCO3)n1	none
